# Source: PubChem
# Shown are actives, neighbours in structure and some others; about 3.8% of the full set was active somewhere.
# GLS inhibitor: glutaminase GLS (human) inhibition; GLS enzymatic activity, qHTS titration; Potency, µM (top dose mostly 45.5 µM), for inactives: at the highest dose activity change, negative = inhibition, most hits filed as inhibitors; 0.21% of 410,000 active
# Target sequence (O94925 whole entry, looked up): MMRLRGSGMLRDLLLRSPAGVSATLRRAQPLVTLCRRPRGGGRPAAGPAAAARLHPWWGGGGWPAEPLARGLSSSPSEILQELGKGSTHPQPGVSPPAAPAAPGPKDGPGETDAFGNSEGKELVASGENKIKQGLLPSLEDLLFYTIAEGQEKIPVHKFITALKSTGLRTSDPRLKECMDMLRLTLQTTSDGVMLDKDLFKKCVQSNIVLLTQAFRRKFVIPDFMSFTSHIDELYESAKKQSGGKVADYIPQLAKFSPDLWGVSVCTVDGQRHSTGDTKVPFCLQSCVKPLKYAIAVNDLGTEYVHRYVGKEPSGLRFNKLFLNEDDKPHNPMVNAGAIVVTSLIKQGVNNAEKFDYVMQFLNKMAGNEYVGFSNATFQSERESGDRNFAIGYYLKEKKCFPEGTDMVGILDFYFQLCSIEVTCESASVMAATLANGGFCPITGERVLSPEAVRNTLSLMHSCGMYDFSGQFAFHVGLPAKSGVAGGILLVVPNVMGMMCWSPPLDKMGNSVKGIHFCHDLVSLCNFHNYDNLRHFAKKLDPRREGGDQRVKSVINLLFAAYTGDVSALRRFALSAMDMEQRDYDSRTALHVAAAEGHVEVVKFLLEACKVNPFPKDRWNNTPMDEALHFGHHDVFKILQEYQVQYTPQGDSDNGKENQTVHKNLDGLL
#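 Two-point fluorescence kinetic (t0, 30 min RT) for hKGA; glutamate detected via glutamate oxidase–HRP–Amplex Red. Substrate: 1 mM L-glutamine solution; buffer 45 mM KH2PO4, pH 8.2.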
# Sfp inh: Sfp phosphopantetheinyl transferase inhibition; Q9F4F7; Biochemical Sfp PPTase activity, qHTS; Potency, µM, inactives show largest response in the series, negative = inhibition, most hits filed as inhibitors; 3.5% of 310,000 active;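 note: the enzyme is Sfp with the accession as filed and its product quenches rhodamine fluorescence; 0% = enzyme reaction without inhibitor and -100% = no enzyme wells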
#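 Step 1, compound plus 15 nM Sfp-PPTase, 15 min, room temperature. Step 2, add rhodamine-CoA (5 uM) and BHQ-2-YbbR (12.5 uM). Step 3, read 525/598 nm fluorescence at 0 and 30 min.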
# VDR inhibitor: blocks the human vitamin D receptor; VDR-SRC2-3 peptide fluorescence polarization, 2 h; Potency, µM, without a hit: max response, negative = inhibition, hits mostly inhibitors; 0.93% of 400,000 active; AID 504847
#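 Inhibition of the VDR/SRC2-3 peptide interaction is quantified by fluorescence polarization. Compounds (23 nl, pintool) incubate with the reagents for 2 hours at ambient room temperature.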
# rTrxR1 inhibitor: rat TrxR1 inhibition. 1% of 390,000 active. O89049. recombinant rTrxR1, NADPH fluorescence consumption, selenite substrate. AID 588453. Potency, µM (highest dose often 114 µM), for inactives: at the highest dose activity change, negative = inhibition, usual class: inhibitors; note: nearly all actives have a fitted effect of over 65% in size
#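 Rat TrxR1 (90 nM in the dispensed reagent) was pre-reduced with 400 uM NADPH for 5 min at room temperature, then incubated with compound for 15 min. After 400 uM selenite was added, NADPH fluorescence (Ex 340/Em 450 nm) was followed for 8 min.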
# TrxR1 substrate: is turned over as a substrate by rat TrxR1 | O89049 | purified TrxR1 substrate turnover, NADPH consumption readout | Potency, µM (titrated, usually from 114 µM), inactives show top-dose activity change, negative = substrate turnover | 0.01% of 390,000 active; note: nearly all actives have a fitted effect of over 50% in size
#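 Rat TrxR1, dispensed at 90 nM, was prereduced with 400 uM NADPH (final) for 5 min at ~22 deg C, then incubated with compound 15 min before 400 uM selenite. A first-read NADPH fluorescence drop versus no-compound background flagged substrates.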
# GCN5L2 inh: blocks human GCN5L2 histone acetyltransferase; 0.21% of 390,000 active; AID 504327; Q92830; GCN5L2 HAT assay, ThioGlo1 CoA-SH fluorescence; Potency, µM (doses to about 58.9 µM), for inactives: top-dose activity change, negative = inhibition, usual class: inhibitors
#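 Compounds, pin-transferred from DMSO stocks, meet 20nM GCN5L2 for 15 min before the reaction begins with H3(1-25) peptide (75uM) and acetyl-CoA (70uM). Thiol-reactive ThioGlo1 reports CoA release over 20 min at room temperature.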
# The depositor's hits bear a star; ? = inconclusive; nt = not tested or not shown; ! = a repeat was not active; [ ] = dose if it differs, or a comment. Calls come from the whole dose curve; as a rule, active = well fitted curve in the direction sought with a large enough effect; inconclusive = small, poorly fitted or top-dose-only effect, or another doubt; inactive = no such curve, though single readings can be large; an effect the other way counts as inactive or inconclusive. Unless noted, % is set by controls: 0 for no effect and ±100 for the full control effect; potency is the fitted concentration of half-maximal effect.
SMILES,GLS inhibitor,Sfp inh,VDR inhibitor,rTrxR1 inhibitor,TrxR1 substrate,GCN5L2 inh
N#CC(C(=O)NC1CCCCC1)c1nc2ccccc2nc1N1CCN(c2ccccc2F)CC1 (stereo not drawn),6%,18%,-1%,-7%,-3%,-1%
Cc1ccc2c(C)c(C(=O)NCc3ccc(S(N)(=O)=O)cc3)oc2c1C,-9%,-3%,3%,14%[57.1 µM],-2%[57.1 µM],20µM*
Cc1nc2ccccn2c1C(=O)NNC(=S)Nc1ccccc1,34%,7%,2%,?,-11%,-5%
CCOC(=O)/C=C/C(=O)OCC(=O)Nc1ccc(C)cc1,5%,6%,?,40µM*,14%,-6%
Oc1ccc(-c2cnns2)c(O)c1,?,56µM*,-20%,-9%,0%,-8%
CCc1cc(=O)oc2cc(C)c(CN3CCCC(C)C3)c(O)c12 (stereo not drawn),5%,?,-18%,?,-6%,32µM*
CN1CCN(c2nc3c(c(=O)[nH]c(=O)n3C)n2Cc2ccccc2F)CC1,2%,12%,-9%,4%[57.1 µM],-5%,-8%
CSC1CCCCC1(O)CSc1nc2ccccc2o1 (stereo not drawn),13µM*,13%,-3%,6%,2%,-11%
CCOC(=O)c1sc(=NC(=O)c2c(F)cccc2F)n(C)c1C,18µM*,13%,-13%,12%,-8%,-3%
C#CCOc1ccc(/C=C2/C(=O)N(c3cccc(C(=O)O)c3)N=C2C)cc1OC,0%,?,?,-7%,-3%,-10%
CCCC(=O)Nc1nnc(CCOC)s1,2%,?,8%,13%,-3%,-3%
CC(C)N1CCN(Cc2nc3ccccc3s2)CC1CCO (stereo not drawn),1%,12%,8%,16%[57.1 µM],7%,0%
COc1ccc(CN2CCN(C(=O)c3cccs3)CC2)cc1,0%,-24%,2%,5%,-3%,-3%
O=C(CNC(=O)c1ccco1)N=Nc1c(O)n(CCc2ccccc2)c2ccccc12,3%,?,-3%,1%,-2%,-6%
C=CCNC(=O)NC(=O)COC(=O)c1nc2nccc(C)n2n1,-8%,9%,-18%,-16%,-8%,-3%
Cc1ccc(/C=C2/C(=O)c3ccc(C(=O)O)cc3C2=O)o1,197%,13µM*,1%,?,4%[57.1 µM],-3%
CCCCC1(C)NC(=S)N2N1C(=S)NC2(C)CCCC (stereo not drawn),-6%,56µM*,79µM*,?,5%[57.1 µM],?
O=S(=O)(Nc1cc(S(=O)(=O)N2CCOCC2)ccc1N1CCOCC1)c1ccc2c(c1)OCCO2,11%,2%,-6%,11%,2%,-9%
O=C(Nc1ccccc1C(=O)O)c1cccc(NS(=O)(=O)c2ccc(Br)cc2)c1,?,16%,?,20%,-2%,-8%
Nc1nc(NCC(=O)O)nc(NCc2ccccc2)c1[N+](=O)[O-],0%,6%,-8%,-7%,-13%,?
C=CCN=C1S/C(=C/c2cccc([N+](=O)[O-])c2)C(=O)N1CC=C,-4%,-17%,-21%,7%,1%,-6%
CC1=C(C(=O)OCc2ccccc2)C(/C=C/c2ccccc2)NC(=S)N1 (stereo not drawn),-22%,6%,-13%,13%[0.0914 µM],-16%,-14%
COc1ccc(NC(=O)C(=O)NCCCn2ccnc2)cc1,-7%,8%,-5%,23%,3%[57.1 µM],19%
O=C(O)CNS(=O)(=O)Cc1ccccc1,3%,13%,7%,7%,1%,-10%
CS/C(=N\S(=O)(=O)c1ccccc1)c1ccccc1,16%,-16%,5%,6%,0%,-2%
SMILES,GLS inhibitor,Sfp inh,VDR inhibitor,rTrxR1 inhibitor,TrxR1 substrate,GCN5L2 inh
O=C(NC(=S)Nc1ccc(N2CCOCC2)c(Cl)c1)c1sc2ccccc2c1Cl,13%,?,-3%,-1%,4%,-9%
CC(C)Oc1cccc(-n2c(CCc3c[nH]c4ccc(Br)cc34)nc3ccccc3c2=O)c1,nt,7%,-2%,nt,nt,-19%
O=C1C=CC(=O)N1CCCCCCCCCCN1C(=O)C=CC1=O,-23%,nt,16µM*,?,9%[2.29 µM],nt
O=C(Oc1ccc(C(=S)N2CCOCC2)cc1)c1cccc(Cl)c1,-2%,40µM*,-19%,9%[57.1 µM],3%[57.1 µM],-7%
CCOC(=O)C1=C(C)N=c2s/c(=C\c3ccc(OC(C)=O)c(OCC)c3)c(=O)n2C1/C=C/c1ccccc1 (stereo not drawn),36%,45µM*,-25%,3%[57.1 µM],-4%[57.1 µM],-3%
COc1cc2[nH]c(=O)n(CCCCCC(=O)NCCc3ccccc3)c(=O)c2cc1OC,-4%,nt,-8%,17%[2.29 µM],-1%,-5%
CC(=O)Nc1ccc(OCCC[n+]2ccccc2)cc1,-2%,14%,?,21%,-2%,-6%
COc1ccc(NC(=O)c2cc(NC(=O)C3CCCCC3C(=O)O)ccc2N2CCOCC2)cc1 (stereo not drawn),9%,22%,17%,-14%,-8%,-18%
O=C(OCC(=O)N1N=C(c2ccc(Cl)cc2)CC1c1ccco1)c1cncc(Br)c1 (stereo not drawn),-8%,nt,71µM*,-71%[57.1 µM],-1%[2.29 µM],-23%
Cc1ccccc1-c1nccc(NCc2cccs2)n1,nt,89µM*,?,nt,nt,-26%
COC(=O)c1cc(OC)c(OC)cc1NC(=S)NC(=O)c1ccco1,-7%,-25%,-4%,14µM*,-2%,-18%
Clc1ccc(C2Nc3cccc4cccc(c34)N2)cc1Cl,9%,-24%,-21%,45µM*,-1%,0%
COc1cc(/C=C2\CCCc3c2nc2ccccc2c3C(=O)O)cc([N+](=O)[O-])c1O,2%,12%,-24%,-27%,-18%,-12%
CNC[C@H](Cc1ccccc1)NC[C@@H](Cc1cccc2ccccc12)NCCc1ccc(C)cc1,1%,50µM*,14%,-10%,-1%,-3%
COc1ccc(N2CCN(C(=O)c3ccc(Nc4nc5ccccc5n5nnnc45)cc3)CC2)cc1,-3%,nt,11%,-2%,-4%,-6%
O=C(O)CN1C(=O)/C(=C\c2ccccc2OCc2ccc(Cl)cc2Cl)SC1=S,21%,?,?,18%,2%,18µM*
